A number with no mark means an inactive call. How the calls were made is not given here.

The test system of one assay is Botulinum neurotoxin type F light chain protease (Clostridium botulinum). Kind of assay: Clostridium botulinum type F light chain protease inhibitors, microsphere substrate cleavage, validation (AID 588459). The conditions noted are these: multiplex microsphere protease substrate cleavage assay, flow cytometry; at 10 µM; active compounds read high.
For `O=C(CSCc1ccccc1)NCCCN1CCOCC1`, the inhibition was -2.9%.
Regarding `NC(=O)c1c(-c2ccccc2)oc2ccc(O)cc12`, the inhibition was -1.9%.
As for `Cc1ccc2nc(N=C(N)N)nc(C)c2c1`, the inhibition is 3.2%.
For the compound `Cc1ncc(C(=O)O)c(C(=O)O)c1N`, the inhibition is 0.4%.
In the case of `Cc1ccc2[nH]c3c(c2c1)CCNC3=O`, the inhibition is -0.6%.
`CCCn1c(=O)c2[nH]c(C3CCCC3)nc2n(CCC)c1=O`: the inhibition was 4.7%.
Regarding `Cc1cccc(Oc2coc3cc(OC(=O)c4cncc(Br)c4)ccc3c2=O)c1`, the inhibition was 2.1%.
In the case of `CCC(=O)Nc1ccc(C(=O)N2CCN(C(=O)c3ccco3)CC2)cc1`, the inhibition is -2.6%.
As for `CC(=O)OC[C@H]1O[C@@H](n2ncc(=O)[nH]c2=O)[C@H](OC(C)=O)[C@@H]1OC(C)=O`, the inhibition is -0.5%.
On to `Cc1ccc(C(=O)Nc2ccc(O)cc2C(=O)O)cc1C`, for which the inhibition was 10.3%.
`CCCCNC(=O)NS(=O)(=O)c1ccc(C)cc1`: the inhibition was 1.1%.
As to `CCSC(=O)CCCCCCCCCCCO`, the inhibition is 2.8%.
On to `CC1=CC(C)(C)N2C(=O)C3(NCCc4c3[nH]c3ccccc43)c3cc(C)cc1c32` (stereo not drawn), for which the inhibition was -0.9%.
Consider `NS(=O)(=O)c1cc2c(cc1Cl)NC(C1C[C@H]3C=C[C@@H]1C3)NS2(=O)=O` (stereo partly drawn), for which the inhibition was 1.4%.
On the same count and under the same terms, in the case of `COc1ccc(C)cc1S(=O)(=O)Nc1ccc(F)cc1` it was 1.1%; in that of `C=CCNC(=S)N1CCc2c([nH]c3ccccc23)C1C` (stereo not drawn), 1.4%; in that of `CCOC(=O)c1ncn2c1CN(C)C(=O)c1cc(F)ccc1-2`, -1.4%.
For `CC1CNCCN1S(=O)(=O)c1cccc2cnccc12` (stereo not drawn), the inhibition was 2.5%.
Regarding `CSc1ccc(/C=N/N2CCN(Cc3ccc(C)cc3C)CC2)cc1`, the inhibition was -0.3%.
Take `C[C@]12CCC(=O)C=C1CC[C@@H]1[C@@H]2CC[C@@]2(C)[C@H]1CC[C@]2(O)C(=O)CO`: the inhibition is 1.3%.
For `CCN1CCn2c3c(c4cc(Cl)ccc42)CCCC31` (stereo not drawn), the inhibition was 0.6%.
The same measure, in the same setting: the value for `CNC(=O)Oc1ccc2c(c1)[C@]1(C)CCN(C)[C@@H]1N2C` was -0.4%; that for `CCOC(=O)c1cnc2ccc(C(=O)OC)cc2c1Nc1ccc2c(c1)OCCO2` was -0.5%; that for `NC(=O)c1ncn([C@@H]2O[C@H](CO)[C@@H](O)[C@H]2O)c1O` was -1.3%.
On to `O=C(CS(=O)(=O)Cc1ccccc1)NCc1ccc2c(c1)OCO2`, for which the inhibition was 1.6%.
Turning to `CCc1cc2c(=O)c(-c3nc4ccccc4n3C)coc2c(CN2CCN(C)CC2)c1O`, the inhibition was -0.9%.
Consider `O=C(CCc1ccccc1)Nc1ccccc1C(F)(F)F`, for which the inhibition was 0.7%.
On the same count and under the same terms, in the case of `COc1cc([C@@H]2c3cc4c(cc3[C@H](O)[C@H]3COC(=O)[C@H]23)OCO4)cc(OC)c1OC` it was 1.4%; in that of `OCC1(CCOc2ccccc2)CCN(CCCn2cccn2)CC1`, -0.5%.
As for `COc1cc(=O)n(C)c2ccccc12`, the inhibition was -9.2%.
In the case of `NS(=O)(=O)c1cc2c(cc1C(F)(F)F)NCNS2(=O)=O`, the inhibition is 0.5%.
As to `Nc1ccc(N=Nc2ccccc2)c(N)n1`, the inhibition was -2%.
As for `COc1cc(C2CC(=O)NC3=C2C(=O)CC(C)(C)C3)ccc1O` (stereo not drawn), the inhibition was -1.7%.
For the compound `CC(C)NS(=O)(=O)c1ccc(OCC(=O)Nc2cccc(F)c2)cc1`, the inhibition was -3.9%.
Regarding `CC(COc1ccccc1)NC(C)C(O)c1ccc(O)cc1` (stereo not drawn), the inhibition is -1.7%.
Turning to `O=C(c1ccc(O)cc1)c1ccc(O)cc1O`, the inhibition is -0.9%.
Consider `CCOc1ccc(CCn2c(-c3ccco3)nc3ccccc3c2=O)cc1OCC`, for which the inhibition is 3.5%.
Consider `C[C@H](NC(=O)Nc1ccccc1F)C(=O)O`, for which the inhibition is -3.8%.
In the case of `Cc1cc(C)c(NC(=O)NC(=O)C(Cl)(Cl)Cl)c(C)c1`, the inhibition is 2.9%.

In a further assay the target is Botulinum neurotoxin type A (Clostridium botulinum) (UniProt P0DPI0). Kind of assay: BoNT/A light chain protease inhibitors, biochemical, multiplex microsphere flow cytometry, validation set (AID 588460). The conditions noted are these: at 10 µM, active compounds read high.
Botulinum neurotoxin type A (Clostridium botulinum), sequence (P0DPI0 whole entry, looked up): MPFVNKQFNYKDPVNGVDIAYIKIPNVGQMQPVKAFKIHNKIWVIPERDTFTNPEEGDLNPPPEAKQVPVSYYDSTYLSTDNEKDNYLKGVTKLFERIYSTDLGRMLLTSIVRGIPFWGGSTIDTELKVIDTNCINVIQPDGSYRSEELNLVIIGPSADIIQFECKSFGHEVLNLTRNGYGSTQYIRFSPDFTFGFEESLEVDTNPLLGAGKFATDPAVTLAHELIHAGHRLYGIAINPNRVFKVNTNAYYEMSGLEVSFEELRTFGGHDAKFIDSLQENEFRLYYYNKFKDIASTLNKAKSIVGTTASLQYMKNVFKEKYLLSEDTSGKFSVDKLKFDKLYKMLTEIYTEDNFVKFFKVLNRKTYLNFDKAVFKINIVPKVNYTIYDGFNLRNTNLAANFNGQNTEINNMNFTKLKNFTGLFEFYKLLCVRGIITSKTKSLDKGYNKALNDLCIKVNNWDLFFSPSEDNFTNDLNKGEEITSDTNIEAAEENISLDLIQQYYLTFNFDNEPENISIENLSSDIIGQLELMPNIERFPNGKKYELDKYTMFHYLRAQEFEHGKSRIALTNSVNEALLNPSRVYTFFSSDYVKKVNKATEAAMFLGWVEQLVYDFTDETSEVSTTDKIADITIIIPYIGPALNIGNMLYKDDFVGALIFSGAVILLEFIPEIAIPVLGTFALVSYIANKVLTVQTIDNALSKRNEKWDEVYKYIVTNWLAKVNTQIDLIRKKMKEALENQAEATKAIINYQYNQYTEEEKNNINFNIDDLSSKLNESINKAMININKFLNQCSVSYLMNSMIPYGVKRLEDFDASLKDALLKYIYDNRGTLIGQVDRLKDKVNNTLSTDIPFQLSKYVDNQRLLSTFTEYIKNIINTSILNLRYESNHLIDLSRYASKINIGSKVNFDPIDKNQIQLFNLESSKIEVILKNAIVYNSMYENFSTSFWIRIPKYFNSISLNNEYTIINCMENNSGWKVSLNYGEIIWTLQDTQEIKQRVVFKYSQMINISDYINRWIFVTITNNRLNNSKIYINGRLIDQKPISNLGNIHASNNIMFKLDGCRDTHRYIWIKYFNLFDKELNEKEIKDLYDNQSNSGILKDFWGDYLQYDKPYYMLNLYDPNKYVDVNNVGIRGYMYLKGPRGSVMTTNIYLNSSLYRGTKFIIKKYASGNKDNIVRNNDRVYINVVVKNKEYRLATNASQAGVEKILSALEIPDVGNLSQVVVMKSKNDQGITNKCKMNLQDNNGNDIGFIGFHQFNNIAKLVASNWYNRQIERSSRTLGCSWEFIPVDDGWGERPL
In the case of `O=C(CSCc1ccccc1)NCCCN1CCOCC1`, the inhibition is -0.9%.
For the compound `NC(=O)c1c(-c2ccccc2)oc2ccc(O)cc12`, the inhibition is -0.3%.
Consider `Cc1ccc2nc(N=C(N)N)nc(C)c2c1`, for which the inhibition was -0.2%.
Same read-out and setting: the value for `Cc1ncc(C(=O)O)c(C(=O)O)c1N` was -0.1%; that for `Cc1ccc2[nH]c3c(c2c1)CCNC3=O` was -0.5%.
Take `CCCn1c(=O)c2[nH]c(C3CCCC3)nc2n(CCC)c1=O`: the inhibition was 0.8%.
As to `Cc1cccc(Oc2coc3cc(OC(=O)c4cncc(Br)c4)ccc3c2=O)c1`, the inhibition was 0.8%.
On the same count and under the same terms, the value for `CCC(=O)Nc1ccc(C(=O)N2CCN(C(=O)c3ccco3)CC2)cc1` was -1.9%; that for `CC(=O)OC[C@H]1O[C@@H](n2ncc(=O)[nH]c2=O)[C@H](OC(C)=O)[C@@H]1OC(C)=O` was -0.3%.
With `Cc1ccc(C(=O)Nc2ccc(O)cc2C(=O)O)cc1C`, the inhibition was 2.6%.
Regarding `CCCCNC(=O)NS(=O)(=O)c1ccc(C)cc1`, the inhibition is 1.1%.
For the compound `CCSC(=O)CCCCCCCCCCCO`, the inhibition is 1.5%.
`CC1=CC(C)(C)N2C(=O)C3(NCCc4c3[nH]c3ccccc43)c3cc(C)cc1c32` (stereo not drawn): the inhibition was -2.5%.
For the compound `NS(=O)(=O)c1cc2c(cc1Cl)NC(C1C[C@H]3C=C[C@@H]1C3)NS2(=O)=O` (stereo partly drawn), the inhibition was 1%.
For the compound `COc1ccc(C)cc1S(=O)(=O)Nc1ccc(F)cc1`, the inhibition is -0.3%.
On to `C=CCNC(=S)N1CCc2c([nH]c3ccccc23)C1C` (stereo not drawn), for which the inhibition was 0.4%.
On the same count and under the same terms, the value for `CCOC(=O)c1ncn2c1CN(C)C(=O)c1cc(F)ccc1-2` was -1.4%.
On to `CC1CNCCN1S(=O)(=O)c1cccc2cnccc12` (stereo not drawn), for which the inhibition is -0.1%.
As for `CSc1ccc(/C=N/N2CCN(Cc3ccc(C)cc3C)CC2)cc1`, the inhibition was -0.6%.
Take `C[C@]12CCC(=O)C=C1CC[C@@H]1[C@@H]2CC[C@@]2(C)[C@H]1CC[C@]2(O)C(=O)CO`: the inhibition is -1.2%.
As to `CCN1CCn2c3c(c4cc(Cl)ccc42)CCCC31` (stereo not drawn), the inhibition is 1.4%.
With `CNC(=O)Oc1ccc2c(c1)[C@]1(C)CCN(C)[C@@H]1N2C`, the inhibition was 1.1%.
For `CCOC(=O)c1cnc2ccc(C(=O)OC)cc2c1Nc1ccc2c(c1)OCCO2`, the inhibition was 0.1%.
On to `NC(=O)c1ncn([C@@H]2O[C@H](CO)[C@@H](O)[C@H]2O)c1O`, for which the inhibition was -1.9%.
The same measure, in the same setting: the value for `O=C(CS(=O)(=O)Cc1ccccc1)NCc1ccc2c(c1)OCO2` was 0.1%; that for `CCc1cc2c(=O)c(-c3nc4ccccc4n3C)coc2c(CN2CCN(C)CC2)c1O` was 0.3%; that for `O=C(CCc1ccccc1)Nc1ccccc1C(F)(F)F` was -0.1%.
As to `COc1cc([C@@H]2c3cc4c(cc3[C@H](O)[C@H]3COC(=O)[C@H]23)OCO4)cc(OC)c1OC`, the inhibition is 0%.
In the case of `OCC1(CCOc2ccccc2)CCN(CCCn2cccn2)CC1`, the inhibition is -1%.
`COc1cc(=O)n(C)c2ccccc12`: the inhibition is -2.1%.
Regarding `NS(=O)(=O)c1cc2c(cc1C(F)(F)F)NCNS2(=O)=O`, the inhibition was -0.4%.
With `Nc1ccc(N=Nc2ccccc2)c(N)n1`, the inhibition was -0.2%.
Take `COc1cc(C2CC(=O)NC3=C2C(=O)CC(C)(C)C3)ccc1O` (stereo not drawn): the inhibition is 0.3%.
On to `CC(C)NS(=O)(=O)c1ccc(OCC(=O)Nc2cccc(F)c2)cc1`, for which the inhibition is -0.3%.
Take `CC(COc1ccccc1)NC(C)C(O)c1ccc(O)cc1` (stereo not drawn): the inhibition is 0.2%.
Same read-out and setting: in the case of `O=C(c1ccc(O)cc1)c1ccc(O)cc1O` it was 1.3%; in that of `CCOc1ccc(CCn2c(-c3ccco3)nc3ccccc3c2=O)cc1OCC`, -0.4%.
Same read-out and setting: in the case of `C[C@H](NC(=O)Nc1ccccc1F)C(=O)O` it was -0.3%.
Regarding `Cc1cc(C)c(NC(=O)NC(=O)C(Cl)(Cl)Cl)c(C)c1`, the inhibition is 0.1%.
